The target of assay [1] is Bile acid receptor (Homo sapiens) (UniProt Q96RI1). The experiment in a line: ATG_IR1_CIS: Attagene CIS-FACTORIAL HepG2 Assay for human Nuclear Receptor Subfamily 1 Group H Member 4 (NR1H4), IR1 submotif (AID 2282946). As to conditions: IR1 reporter transcription, actives raise or lower the signal. In short, it runs like this:
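Fluorescence of capillary-separated, HpaI-digested RT-PCR reporter products gave IR1-element mRNA induction in HepG2 cells 24 h after dosing. Endogenous transcription factors drove the cis-regulated reporters; activity was fitted bidirectionally against DMSO.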

Assay [2] can be described thus: ATG_GRE_CIS: Attagene CIS-FACTORIAL HepG2 Assay for human Glucocorticoid Response Elements (GRE) (AID 2282947). As to conditions: HepG2 GRE cis-reporter, Attagene multiplex mRNA; actives raise or lower the signal. In short, it runs like this: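 Fluorescence intensity of reporter-specific cDNA fragments, separated by capillary electrophoresis, provides the signal. Constructs carry cis-regulating promoters in transiently transfected HepG2 liver cells; 24 h incubation; fitting is bidirectional against DMSO.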

Assay [3] in a line: ATG_ISRE_CIS: Attagene CIS-FACTORIAL HepG2 Assay for human Interferon Regulatory Factor 1 (IRF1) binding to an Interferon-Stimulated Response Element (ISRE) (AID 2282948). As to conditions: HepG2 ISRE cis-reporter (Attagene), mRNA transcription readout; actives raise or lower the signal. In a few lines: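 Signal reflects induction or loss of ISRE-linked reporter mRNA in transiently transfected HepG2 cells after a 24 h treatment, detected by fluorescent RT-PCR fragments on capillary electrophoresis and normalised to DMSO.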

Assay [4] can be described thus: ATG_M_32_CIS: Attagene CIS-FACTORIAL HepG2 Assay for M32 Transcription Factor (Internal Marker) (AID 2282949).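 Further: background control marker of the multiplexed CIS panel rather than a real target.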 As to conditions: HepG2 Attagene cis-factorial M32 reporter, mRNA; actives raise or lower the signal. In short, it runs like this:
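HepG2 transfectants (cis-regulated reporter transcription units) dosed 24 h. Reporter mRNA by RT-PCR plus CE, analysed as gain or loss relative to DMSO.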

A short description of assay [5]: ATG_M_06_CIS: Attagene CIS-FACTORIAL HepG2 Assay for M06 Transcription Factor (Internal Marker) (AID 2282950). As to conditions: HepG2 Attagene CIS-FACTORIAL M06 internal marker reporter; actives raise or lower the signal. In short, it runs like this:
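Terse: HepG2, transient MRTU transfection (FuGene 6), 24 h dosing; total RNA, oligo(dT) RT, PCR, FAM label, HpaI cut, capillary electrophoresis; bidirectional fit vs DMSO baseline; background-control endpoint.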

Assay [6] addresses Hypoxia-inducible factor 1-alpha (Homo sapiens) (UniProt Q16665). As to the kind of experiment: ATG_HIF1a_CIS: Attagene CIS-FACTORIAL HepG2 Assay for human Hypoxia Inducible Factor 1 (HIF1A) (AID 2282951). As to conditions: HepG2 Attagene cis-factorial HIF1a reporter transcription; actives raise or lower the signal. In a few lines:
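HepG2 cells transiently transfected with multiple cis-regulated reporter transcription units measure endogenous transcription factor activity. After 24 h exposure, reporter mRNA is quantified by RT-PCR with 6-FAM labelling, HpaI digestion and capillary electrophoresis. Bidirectional fitting against DMSO.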

In assay [7] the target is Hepatocyte nuclear factor 6 (Homo sapiens) (UniProt Q9UBC0). The experiment in a line: ATG_HNF6_CIS: Attagene CIS-FACTORIAL HepG2 Assay for human Hepatocyte Nuclear Factor 6 (HNF6) (AID 2282952). As to conditions: HepG2 Attagene cis-factorial HNF6 reporter transcription; actives raise or lower the signal. In short, it runs like this: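 Readout: fluorescent reporter-transcript fragments resolved by capillary electrophoresis after RT-PCR, reflecting endogenous factor activity in transfected HepG2. Exposure 24 h. Gain or loss of signal fitted bidirectionally against DMSO.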

Assay [8] has as its target Heat shock factor protein 1 (Homo sapiens) (UniProt Q00613). As to the kind of experiment: ATG_HSE_CIS: Attagene CIS-FACTORIAL HepG2 Assay for human Heat Shock Transcription Factor 1 (HSE) (AID 2282953). As to conditions: HepG2 HSE cis-reporter, Attagene RNA transcription; actives raise or lower the signal. In short, it runs like this: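 Read-out: fluorescence of reporter-specific RT-PCR fragments separated by capillary electrophoresis. HepG2 carrying transfected cis-element reporter units; 24 h dosing; activity fitted in both directions relative to DMSO baseline.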

Assay [9] is described as follows: ATG_MRE_CIS: Attagene CIS-FACTORIAL HepG2 Assay for human Metal Responsive Element (MRE) (AID 2282954). As to conditions: HepG2 MRE cis-reporter transcription, Attagene multiplex; actives raise or lower the signal. In short, it runs like this: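 Measured here is mRNA induction from an MRE cis-element reporter in HepG2 after 24 h, quantified by fluorescence of labelled RT-PCR products on capillary electrophoresis; gain- and loss-of-signal fits use DMSO as baseline.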

Assay [10] is described as follows: ATG_PBREM_CIS: Attagene CIS-FACTORIAL HepG2 Assay for human Phenobarbital-responsive Enhancer Module (PBREM) (AID 2282955). As to conditions: HepG2 PBREM cis-reporter, Attagene multiplexed transcription; actives raise or lower the signal. In short, it runs like this: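 HepG2 cells transiently transfected with multiple cis-regulated reporter units measure endogenous transcription factor activity; 24 h compound exposure. Reporter mRNA quantified by RT-PCR, fluorescent labelling, HpaI digestion and capillary electrophoresis; bidirectional fit versus DMSO.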

Values joined by “and” are separate entries in the source; they are usually repeats but may differ in a detail not shown here. Equal values may be shown once. Active and inactive are the calls of the source. How the source made its calls: active means hit-call score of the fitted dose curve at least 0.9, where 1 is the maximum; inactive means score below 0.9.

Sequence of Hypoxia-inducible factor 1-alpha (Homo sapiens) (Q16665 whole entry, looked up): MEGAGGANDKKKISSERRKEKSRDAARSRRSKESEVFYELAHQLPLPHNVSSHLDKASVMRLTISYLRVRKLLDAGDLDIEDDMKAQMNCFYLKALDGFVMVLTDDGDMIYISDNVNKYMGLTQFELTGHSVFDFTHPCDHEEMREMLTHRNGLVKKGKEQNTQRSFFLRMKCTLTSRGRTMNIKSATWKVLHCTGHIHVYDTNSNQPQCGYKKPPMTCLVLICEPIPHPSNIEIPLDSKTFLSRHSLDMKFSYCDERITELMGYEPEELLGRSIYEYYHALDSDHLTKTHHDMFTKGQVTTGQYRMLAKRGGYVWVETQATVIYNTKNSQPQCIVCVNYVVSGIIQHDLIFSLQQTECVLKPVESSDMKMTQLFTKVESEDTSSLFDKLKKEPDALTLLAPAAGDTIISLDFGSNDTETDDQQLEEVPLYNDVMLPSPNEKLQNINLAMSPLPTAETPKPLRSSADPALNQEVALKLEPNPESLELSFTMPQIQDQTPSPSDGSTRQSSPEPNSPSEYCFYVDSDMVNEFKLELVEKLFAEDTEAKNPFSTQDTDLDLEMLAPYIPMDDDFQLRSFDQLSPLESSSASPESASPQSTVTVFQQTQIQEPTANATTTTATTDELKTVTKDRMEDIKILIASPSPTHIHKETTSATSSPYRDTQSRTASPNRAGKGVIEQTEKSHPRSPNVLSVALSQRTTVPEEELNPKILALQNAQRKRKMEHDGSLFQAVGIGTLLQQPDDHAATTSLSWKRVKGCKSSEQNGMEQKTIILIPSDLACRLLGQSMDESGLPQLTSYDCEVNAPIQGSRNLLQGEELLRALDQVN
Sequence of Bile acid receptor (Homo sapiens) (Q96RI1 whole entry, looked up): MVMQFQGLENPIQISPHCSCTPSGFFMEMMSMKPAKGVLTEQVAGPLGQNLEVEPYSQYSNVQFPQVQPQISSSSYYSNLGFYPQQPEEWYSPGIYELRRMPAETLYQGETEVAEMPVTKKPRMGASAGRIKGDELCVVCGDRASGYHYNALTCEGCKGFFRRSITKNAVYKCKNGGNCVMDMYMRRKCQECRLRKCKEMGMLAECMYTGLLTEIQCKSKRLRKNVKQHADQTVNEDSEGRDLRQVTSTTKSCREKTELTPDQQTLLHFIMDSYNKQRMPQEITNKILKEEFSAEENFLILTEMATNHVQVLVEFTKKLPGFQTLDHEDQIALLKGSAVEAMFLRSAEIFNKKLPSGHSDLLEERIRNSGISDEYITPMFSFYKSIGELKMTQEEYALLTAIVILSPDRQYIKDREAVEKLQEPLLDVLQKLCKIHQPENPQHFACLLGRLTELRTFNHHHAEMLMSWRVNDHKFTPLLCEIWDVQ
Sequence of Heat shock factor protein 1 (Homo sapiens) (Q00613 whole entry, looked up, the tested form may be a part): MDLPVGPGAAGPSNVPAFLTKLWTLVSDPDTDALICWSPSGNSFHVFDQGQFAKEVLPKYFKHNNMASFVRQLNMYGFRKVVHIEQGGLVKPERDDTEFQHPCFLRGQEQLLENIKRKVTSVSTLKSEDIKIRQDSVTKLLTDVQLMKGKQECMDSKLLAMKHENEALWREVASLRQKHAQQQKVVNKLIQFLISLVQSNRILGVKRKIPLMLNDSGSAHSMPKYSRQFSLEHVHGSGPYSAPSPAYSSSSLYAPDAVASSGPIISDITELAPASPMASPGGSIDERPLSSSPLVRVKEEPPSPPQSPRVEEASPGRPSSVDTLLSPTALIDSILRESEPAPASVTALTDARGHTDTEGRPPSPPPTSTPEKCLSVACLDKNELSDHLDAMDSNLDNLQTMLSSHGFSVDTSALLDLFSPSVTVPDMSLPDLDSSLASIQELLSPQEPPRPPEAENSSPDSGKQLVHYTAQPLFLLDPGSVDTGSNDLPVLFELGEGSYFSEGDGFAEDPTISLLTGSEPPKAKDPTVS
Sequence of Hepatocyte nuclear factor 6 (Homo sapiens) (Q9UBC0 whole entry, looked up, the tested form may be a part): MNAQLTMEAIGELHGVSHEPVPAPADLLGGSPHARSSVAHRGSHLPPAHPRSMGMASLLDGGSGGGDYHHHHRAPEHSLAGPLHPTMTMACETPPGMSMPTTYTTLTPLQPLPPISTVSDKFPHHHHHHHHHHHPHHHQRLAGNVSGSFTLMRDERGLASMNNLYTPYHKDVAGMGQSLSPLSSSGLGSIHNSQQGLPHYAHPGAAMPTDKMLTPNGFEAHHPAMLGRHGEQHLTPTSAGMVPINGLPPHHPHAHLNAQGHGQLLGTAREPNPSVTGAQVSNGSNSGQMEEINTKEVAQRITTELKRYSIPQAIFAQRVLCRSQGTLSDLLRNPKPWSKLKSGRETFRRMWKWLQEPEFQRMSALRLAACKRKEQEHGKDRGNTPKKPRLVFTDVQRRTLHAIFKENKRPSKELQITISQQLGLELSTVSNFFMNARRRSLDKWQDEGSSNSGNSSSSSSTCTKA

As for `Nc1ccc(Cc2ccc(N)cc2)cc1`, the result in [1], in [2], in assay [3], in assay [4], in assay [5] and in assay [6] was inactive. In addition, the molecule was called inactive in assay [7], in [8] and in assay [9].

Consider `ClCCOCCCl`, for which the molecule was classed as inactive in assay [1], in [2], in assay [3], in assay [4], in assay [5] and in assay [6]. In addition, the outcome in assay [7] and in assay [8] was inactive.

As to `COP(=S)(OC)SCN1C(=O)c2ccccc2C1=O`, the molecule was called inactive in [1], in assay [2], in assay [3], in [4], in assay [6] and in [7]. Also, the call in [8] was inactive.

Consider `CO[C@@H]1[C@H](OC(=O)NC(=O)CCl)CC[C@]2(CO2)[C@H]1[C@@]1(C)O[C@@H]1CC=C(C)C`, for which the outcome in [2], in assay [3], in assay [4], in assay [5], in [7] and in assay [8] was inactive. Also, the call in assay [9] and in [10] was inactive.

Regarding `CCCSC(=O)N(CCC)CCC`, the molecule was classed as inactive in assay [2], in [3], in assay [4], in assay [5], in assay [6] and in [7]. Also, the result in assay [8] was inactive.

Consider `CC(C)N(Cc1ccccc1)C(=O)C(C)(C)C`, for which the molecule was called inactive in assay [1], in assay [3], in assay [4], in assay [5], in [6] and in assay [7]. The result in assay [8] and in assay [10] was inactive.

By AC50 is commonly meant the concentration giving half of the maximal activity seen. For the molecule `CC(C)(O)c1cnn2c(-c3ccc(F)c(-c4c(F)cccc4C#N)c3)cnc2n1`, the call in [1], in assay [2], in assay [3], in [4] and in assay [7] was inactive. The AC50 in [8] is 25.8 µM (active); in assay [9] it was 1.73 µM (active).

On to `CCCCCCCCOC(=O)c1ccc(C(=O)OCCCCCCCC)c(C(=O)OCCCCCCCC)c1`, for which the molecule was called inactive in assay [1], in assay [2], in assay [3], in assay [4], in assay [7] and in assay [8]. In addition, in assay [9], the result was inactive.

Consider `CCN(CC)N=O`, for which the outcome in assay [1], in assay [3], in assay [4], in [7], in assay [8] and in assay [9] was inactive.

As for `O=C1CCCO1`, the outcome in assay [1], in assay [2], in assay [3], in assay [4], in assay [7] and in assay [8] was inactive.

For the molecule `CCNS(=O)(=O)C(F)(F)C(F)(F)C(F)(F)C(F)(F)C(F)(F)C(F)(F)C(F)(F)C(F)(F)F`, the result in [1], in [3], in assay [4], in assay [5], in assay [6] and in assay [7] was inactive. The AC50 in assay [8] is 130 µM (active) and 218 µM (active) and 80.8 µM (active).

Regarding `CCOc1cccc(C2(N3CCN(c4ccccc4)CC3)CCC(C)CC2)c1` (stereo not given), the molecule was classed as inactive in [2], in [3], in [4], in assay [6] and in [7].

Turning to `ClC1=C(Cl)[C@]2(Cl)[C@H]3[C@H]([C@@H]4C=C[C@H]3C4)[C@@]1(Cl)C2(Cl)Cl`, the molecule was classed as inactive in [2], in assay [3], in [4], in assay [5], in [7] and in assay [8]. Moreover, the AC50 in assay [9] was 33.4 µM (active).

Turning to `O=[N+]([O-])C(Br)(CO)CO`, the call in assay [1], in assay [4], in [7] and in [10] was inactive. The AC50 was 164 µM (active) in [3] and 158 µM (active) in [8].

For the molecule `COC(=O)Nc1nc2ccccc2[nH]1`, the result in assay [2], in assay [3], in assay [4], in assay [5], in assay [7] and in assay [8] was inactive. Moreover, the molecule was classed as inactive in [9].

Take `CC(C)(C)C(O)(CCc1ccc(Cl)cc1)Cn1cncn1` (stereo not given): the molecule was classed as inactive in assay [2], in assay [3], in [4], in assay [6], in assay [7] and in [8].

For `Oc1ccc2ccc3cccc4ccc1c2c34`, the outcome in assay [2], in [3], in assay [4], in [7] and in assay [8] was inactive. For the same molecule, in assay [6], the AC50 is 0.00117 µM (active).

In the case of `O=C(N[C@H](c1ccccc1)[C@@H]1CN2CCC1CC2)c1c(Cl)ccc(C(F)(F)F)c1Cl`, the result in [1], in assay [2], in assay [3], in assay [4], in [7] and in [8] was inactive. In addition, the molecule was called inactive in [9] and in assay [10]. The AC50 in assay [6] is 0.207 µM (active).

On to `CCCCOC(=O)c1ccccc1C(=O)OCc1ccccc1`, for which the outcome in [2], in assay [3], in assay [4], in assay [5], in assay [7] and in assay [8] was inactive.

Consider `OCCCBr`, for which the outcome in [2], in [3], in [4], in assay [5], in assay [7] and in [8] was inactive. Further, the molecule was classed as inactive in assay [9] and in [10].

For `Brc1ccc(Oc2ccccc2)cc1`, the molecule was called inactive in [2], in assay [4], in assay [5], in assay [7] and in assay [8]. The AC50 in assay [3] is 100 µM (active).

Consider `Cc1ccc(N=C=O)cc1N=C=O`, for which the call in assay [2], in assay [3], in assay [4], in assay [6] and in [7] was inactive.

On to `CCCCCOC(=O)c1ccccc1C(=O)OCCCCC`, for which the molecule was called inactive in assay [2], in assay [3], in assay [4], in assay [5], in assay [7] and in assay [8]. Also, in assay [9], the AC50 is 151 µM (active).

In the case of `CCCCCCCCCCCCCN1CC(C)OC(C)C1` (stereo not given), the outcome in assay [2], in [3], in assay [4], in assay [5], in assay [7] and in [8] was inactive. Further, in assay [9], the outcome was inactive.

As to `CCN(CC)CCO`, the outcome in assay [2], in [3], in [4], in assay [5], in [6] and in [7] was inactive. Moreover, the molecule was called inactive in assay [8] and in [9].

For `CNC(=O)Oc1cccc2c1OC(C)(C)C2`, the result in [2], in assay [3], in assay [4], in assay [5], in assay [6] and in assay [7] was inactive. The outcome in assay [8] was inactive.

For the molecule `O=C(Nc1ccccc1)c1ccccc1I`, the outcome in assay [2], in assay [3], in assay [4], in assay [5], in assay [7] and in assay [8] was inactive. In [9], the molecule was classed as inactive.

As to `COC(=O)c1ccccc1N`, the outcome in assay [2], in assay [3], in assay [4], in [5], in assay [7] and in assay [8] was inactive. For the same molecule, the molecule was called inactive in assay [9] and in [10].

(Values after PubChem BioAssay (EPA / NIEHS).)
